HTR5A inv ag = HTR5A inverse agonists in luminescence cell assay, primary screen, counter-screen for OPRM1-OPRD1 heterodimer inverse agonist project, full-deck HTS | 5-hydroxytryptamine receptor 5A (Homo sapiens), P47898 | HTR5A cell line, inverse agonism | inhibition, % at 9.3 µM | hit rate 0.083% among 340,000 | AID 504634, 2011; in the data active means inhibition mostly above about 23%, no sharp cut-off; inactive means mostly below about 18%;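 further: 0% = cells with DMSO and 100% = no-cell wells with DMSO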
HTR5A ag ctr = HTR5A agonists in luminescence cell assay, primary screen, counter-screen for OPRM1-OPRD1 heterodimer agonist project, full-deck HTS; activation, % at 9.3 µM; hit rate 0.61% among 340,000; 5-hydroxytryptamine receptor 5A (Homo sapiens), P47898; cell-based; AID 504692, 2011; in the data active means activation mostly above about 9.5%, no sharp cut-off; inactive means mostly below about 7.6%;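 further: 0% = cells with vehicle only and 100% = reference agonist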
MOR-DOR ag = agonists of OPRM1-OPRD1 heterodimerization, primary screen, cell-based, luminescence. Mu-type opioid receptor (Homo sapiens) + Delta-type opioid receptor (Homo sapiens), …. cells. activation, % at 9.3 µM. hit rate 0.3% among 340,000. AID 504326, 2011; in the data active means activation above about 18%;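 further: 0% = vehicle-treated cells and 100% = reference agonist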
HTR2A ag = mouse Htr2a agonists via beta-arrestin recruitment, primary screen, cell-based, luminescence. CHO-K1 mHTR2A beta-arrestin complementation; percent of 30 µM serotonin response. activation, % at 7.6 µM. hit rate 0.66% among 360,000;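 active means activation above a run cutoff, the mean activation of all tested compounds plus 3 SD, cut at about 14% in these data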;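 further: 0% = plate median of compound wells and 100% = 30 µM serotonin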
Target sequence (P35363 whole entry, looked up): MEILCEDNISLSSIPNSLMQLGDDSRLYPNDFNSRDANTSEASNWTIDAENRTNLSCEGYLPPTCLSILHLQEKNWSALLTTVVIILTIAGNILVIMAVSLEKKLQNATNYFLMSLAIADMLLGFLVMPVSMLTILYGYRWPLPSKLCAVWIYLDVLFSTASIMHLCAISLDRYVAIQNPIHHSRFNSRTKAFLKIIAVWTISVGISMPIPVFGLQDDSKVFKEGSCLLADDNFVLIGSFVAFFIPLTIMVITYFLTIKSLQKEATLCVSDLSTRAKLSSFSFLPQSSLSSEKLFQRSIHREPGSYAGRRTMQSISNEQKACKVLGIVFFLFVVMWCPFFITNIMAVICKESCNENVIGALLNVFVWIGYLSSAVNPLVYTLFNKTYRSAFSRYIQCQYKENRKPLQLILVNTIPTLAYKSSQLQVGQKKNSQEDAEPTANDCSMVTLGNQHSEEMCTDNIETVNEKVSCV
OPRM1-OPRD1 inv = inverse agonists of MOR-DOR heterodimerization, primary screen, cell-based, luminescence. inhibition, % at 9.3 µM. hit rate 0.21% among 340,000. Mu-type opioid receptor (Homo sapiens) + Delta-type opioid receptor (Homo sapiens), …. cell-based MOR-DOR heterodimer luminescence, inverse agonism; in the data active means inhibition above about 22%, passing the limit was not always enough;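 further: 0% = cells with DMSO and 100% = wells without cells with DMSO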
OPRM1-D1 inv cf = inverse agonists of MOR-DOR heterodimerization, confirmation, cell-based, luminescence | shares compounds with OPRM1-OPRD1 inv | cells expressing OPRM1/OPRD1 heterodimer | inhibition, % at 9.3 µM | hit rate 20% among 580; in the data active means inhibition above about 32%;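 further: 0% = cells with DMSO and 100% = wells lacking cells with DMSO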
HTR5A inv count = HTR5A inverse agonists, counter-screen for OPRM1-OPRD1 inverse agonist project, cell-based, luminescence; HTR5A-expressing cells, inverse agonism; inhibition, % at 9.3 µM; shares compounds with OPRM1-OPRD1 inv; 580 tested, under 10 active; call rule not given here;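 further: 0% = cells with DMSO and 100% = no-cell wells with DMSO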
* hit, by the source's call; i = inactive; . = no result shown. Only some compounds are listed: those with a hit (about 1.6% of all), similar ones and a draw of the others.

SMILES | HTR5A inv ag | HTR5A ag ctr | MOR-DOR ag | HTR2A ag | OPRM1-OPRD1 inv | OPRM1-D1 inv cf | HTR5A inv count
Cc1noc(C)c1S(=O)(=O)N1CCCC(C(=O)N2CCN(C3CCCCC3)CC2)C1 (stereo not drawn) | 3 | -1 | 0 | 0 | 2 | . | .
O=C1Nc2ccccc2C1=Nc1ccc2[nH]c3ccccc3c2c1 | 17 | -4 | -9 | 4 | 49* | i | -66
CC1(C(=O)NS(=O)(=O)c2ccc(Cl)s2)CCN1C(=O)Cc1ccc(Cl)cc1Cl (stereo not drawn) | . | . | . | 0 | . | . | .
CC(N)C(=O)NC(C(=O)NC(C)C(=O)Nc1cccc2ccccc12)C(C)C (stereo not drawn) | . | . | . | 4 | . | . | .
COc1ccc(N2CCN(C(=O)CCCOc3cc(=O)n(C)c4ccccc34)CC2)cc1 | 17 | -6 | -7 | -2 | 34* | -1 | -4
CCOCCCNC(=O)/C(C#N)=C/c1cc(OC)c(O)c([N+](=O)[O-])c1 | 11 | -4 | -5 | -3 | 30* | -30 | 11
CC1CCN(C(=O)CN2C(=O)c3cccc4cccc(c34)C2=O)CC1 | 24 | -2 | -2 | 0 | 8 | . | .
CCCCNC(=O)C(NC(=O)c1ccc(=O)[nH]c1)C(=O)c1ccccc1 (stereo not drawn) | . | . | . | -3 | . | . | .
C[n+]1c2n(c3ccccc31)N=C(c1cc(C(C)(C)C)c(O)c(C(C)(C)C)c1)CS2 | 19 | -1 | -6 | -1 | 32* | 51* | 16
O=C(COC(=O)c1cc(S(=O)(=O)NCc2ccccc2)ccc1O)c1cc2ccccc2o1 | 9 | -3 | -8 | -1 | 41* | -209 | -8
CCC(C(=O)Nc1c(C)cccc1C)n1c(-c2ccc(-c3ccccc3)cc2)nc2ccccc21 (stereo not drawn) | . | . | . | -2 | . | . | .
NC(=O)NNc1ncc(C(F)(F)F)cc1Cl | 4 | -1 | -2 | 1 | 8 | . | .
CC1(C)CC(CC(=O)NC(=S)Nc2ccc([N+](=O)[O-])cc2)C(=O)O1 (stereo not drawn) | 2 | -6 | -6 | -4 | 35* | -259 | -4
C[C@H]1CN([C@@H](C)CO)S(=O)(=O)c2ccc(Br)cc2O[C@H]1CN(C)C(=O)CCN1CCCCC1 | . | . | . | -3 | . | . | .
CC(=O)NC(c1ccccc1)c1nc(-c2cccc(C#N)c2)cs1 (stereo not drawn) | . | . | . | -4 | . | . | .
C=CCNC(=S)NCCCCC1NC(=S)N(CC=C)C1=O (stereo not drawn) | 22 | 0 | -3 | -2 | 25* | 7 | -4
CCOc1ccc(NS(=O)(=O)c2ccc(C(=O)NCC(c3ccc(OC)cc3)N3CCCC3)cc2)cc1 (stereo not drawn) | 6 | -2 | -4 | -16 | 26* | 4 | -1
Cc1ccc(C)c(NC(=S)NC(NC(=O)N(C)C)C(Cl)(Cl)Cl)c1 (stereo not drawn) | -8 | 3 | 2 | 0 | -11 | . | .
CN1C(=O)C(O)(CC(=O)c2ccccn2)c2cc(Br)ccc21 (stereo not drawn) | 17 | 3 | -13 | -4 | 74* | i | -11
CCOC(=O)CSc1nc2c(sc(=S)n2-c2ccc(OCC)cc2)c(=O)[nH]1 | 9 | -6 | 0 | -2 | 2 | . | .
Cc1ccc(N=C2C(=O)Nc3ccccc32)cc1 | 8 | -2 | -10 | 1 | 49* | -71 | 9
CCOC1CCCc2oc(-c3ccc(N(C)C)cc3)c(C(=O)OC)c21 (stereo not drawn) | . | . | . | -1 | . | . | .
CCOc1ccc(CCN2C(=O)C(=O)N([C@@H](Cc3ccccc3)CN3CCC[C@H]3CN3C(=O)C(=O)NC[C@@H]3CC(C)C)C[C@@H]2Cc2ccc(O)cc2)cc1 | . | . | . | 1 | . | . | .
Cc1ccc(N=C2C(=O)Nc3ccccc32)cc1C | 22 | -2 | -8 | 10 | 43* | i | -26
Cc1ccc(NNC(=O)c2c(C)noc2C)cc1Cl | 3 | 0 | -8 | -2 | 41* | 23 | -1
COc1ccc(-c2ccc(N3C(c4cc(OC)cc(OC)c4)=Cc4ccc(OC)cc4C3CC(C)=O)cc2)cc1 (stereo not drawn) | . | . | . | 4 | . | . | .
C[C@H]1CN([C@@H](C)CO)S(=O)(=O)c2ccc(Br)cc2O[C@H]1CN(C)C(=O)Cc1ccncc1 | . | . | . | 3 | . | . | .
N#C/C(=C(/O)CCl)c1nc(-c2ccccc2)cs1 | -16 | 0 | -2 | -1 | 12 | . | .
